# Screens from PubChem.
# Compounds with a hit are over-represented: about 28% of the library has one in this group of screens.
# CYP2C9 act: CYP2C9 (human) activation. recombinant CYP2C9, luciferin-H conversion, luminescence; hits give high values; factor 1 = untreated enzyme, 0 = blocked. activation factor at 5 µM. 96,000 compounds, 1.4% hits. P11712;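 active = activation factor of 2 or more for CYP2C9 at a 5 µM dose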;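 note: 0 = sulfaphenazole-blocked wells and 1 = vehicle-only wells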
# CYP2C19 act: cytochrome P450 2C19 (human) activation; P33261; recombinant CYP2C19, luciferin-H EGE luminescence; hits give high values; 0 = fully inhibited enzyme, 1 = untreated enzyme; activation factor at 5 µM; 96,000 tested, under 10 active; AID 1025;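 active = activation factor of at least 2 at 5 µM in the primary screen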;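 note: 0 = wells with 2.5 mM tranylcypromine and 1 = vehicle-only wells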
# Target sequence (P33261 whole entry, looked up): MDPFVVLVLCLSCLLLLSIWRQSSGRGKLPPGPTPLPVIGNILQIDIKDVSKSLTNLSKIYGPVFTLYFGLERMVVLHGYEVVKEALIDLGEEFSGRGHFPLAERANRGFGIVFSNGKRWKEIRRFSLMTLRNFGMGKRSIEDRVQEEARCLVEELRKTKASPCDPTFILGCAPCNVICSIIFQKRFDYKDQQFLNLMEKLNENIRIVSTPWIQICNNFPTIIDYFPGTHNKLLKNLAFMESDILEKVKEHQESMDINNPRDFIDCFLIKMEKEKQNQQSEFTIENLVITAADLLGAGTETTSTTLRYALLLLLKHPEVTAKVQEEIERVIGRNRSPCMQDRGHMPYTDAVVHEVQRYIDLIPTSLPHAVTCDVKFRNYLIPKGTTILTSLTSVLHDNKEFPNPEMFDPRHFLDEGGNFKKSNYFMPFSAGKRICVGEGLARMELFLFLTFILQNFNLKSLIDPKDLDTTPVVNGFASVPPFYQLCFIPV
# DAT uptake mod: modulates human dopamine transporter uptake under cocaine. Q01959. LLC-PK1 hDAT cells, [14C]-dopamine uptake with cocaine IC80; actives deviate in either direction. AID 449768. B-score at 10 µM. 110,000 compounds, 1.3% hits;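 active = Z score or B-score, a plate-position-corrected score, falls beyond the plate's 99.7% confidence bounds, in either direction; inactive = both scores lie inside the 99.7% bounds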;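 note: scored against the spread of the other compound wells on the same plate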
# CYP2C9 inhib: inhibitors of human CYP2C9 | P11712 | CYP2C9 Supersomes, luciferin-H conversion, luminescence | inhibition, % at 5 µM | 96,000 compounds, 20% hits;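 active = blocking of liver enzyme CYP2C9 beyond about 50% at 5 µM, limit read from the data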
# D1 mod: D1 dopamine receptor (human) allosteric modulation; AID 641; 58,000 compounds, 5.9% hits; B-score at 10 µM; HEK293 D1, CRE-luciferase, dopamine EC30 potentiation; actives deviate in either direction;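 active = luminescence count or its row- and column-corrected plate score outside the 99.7% band of the plate's sample wells, on either side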
# CYP2C19 inh: inhibitors of human CYP2C19; P33261; CYP2C19 Supersomes, luciferin-H EGE luminescence, 30 min; inhibition, % at 5 µM; 96,000 compounds, 21% hits; AID 778;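 active = CYP2C19 inhibition above a set limit at 5 µM in the primary screen, cut at about 50% in these data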;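 note: plate controls were negative control wells for no effect and 2.5 mM tranylcypromine positive control for full effect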
# * hit, by the source's call; x = no result given.
SMILES,CYP2C9 act,CYP2C19 act,DAT uptake mod,CYP2C9 inhib,D1 mod,CYP2C19 inh
COc1ccc(OC)c(S(=O)(=O)N2CCCc3ccccc32)c1,1.7,0.2,1.5,-68,0.5,84*
CC1(C)C(=O)OC(C(=O)c2ccccc2)C(C)(C)C1=O (stereo not drawn),0.4,0.1,-0.00054,58*,-0.5,91*
NC(=O)C1(N2CCCCC2)CCN(C(=O)c2cccs2)CC1,0.9,0.7,-0.054,9,-0.0042,29
CCOc1ccc(NC(=O)CSc2nc3ccccc3c(=O)n2CCNC(C)=O)cc1,0.9,0.9,-1.7,6,-0.31,6
COc1ccc(C(c2nnnn2CC2CCCO2)N2CCN(c3cccc(C)c3C)CC2)cc1 (stereo not drawn),0.3,0.8,0.68,66*,-1.5,21
CCC(=O)Nc1cccc(C(=O)/C=C/c2ccccc2)c1,2*,0.4,0.27,-101,x,60*
O=C(NCCCn1ccnc1)c1cccc(S(=O)(=O)N2CCCCCC2)c1,0,0,x,100*,x,95*
O=C(CN1CCOc2ccccc21)N1CCCC1,x,x,x,x,0.1,x
COc1ccccc1-c1noc(-c2cccs2)n1,0.9,0.7,-1.4,13,x,27
COc1ccc(NC(=S)N2CCN(C/C=C/c3ccccc3)CC2)cc1OC,0.9,0.9,0.15,9,x,9
COC(=O)c1ccc(S(=O)(=O)N2CCCC2)o1,1,1.1,-0.28,-4,0.28,-7
COc1ccc(-n2c(N)c(-c3nc4ccccc4n3C)sc2=S)cc1,1.1,1.1,0.58,-8,-1.1,-14
CN(C)C(=O)c1cc(Cl)ccc1Sc1cc(Cl)ccc1Cl,0.2,0,0.84,84*,x,97*
CCOCC(=O)Nc1nnc(COCC)s1,1,1.1,0.56,-3,0.04,-6
CCCCOC(=O)Sc1nc2ccccc2o1,0.5,0.4,-0.023,52*,0.0056,58*
COc1cnc(-c2ccccn2)nc1Oc1cccc(Cl)c1,0.9,0.9,1.5,8,x,11
c1ccc(-n2nnnc2SCCCSc2nc3ccccc3s2)cc1,0.6,0.5,1.4,35,0.63,47
c1ccc(CN2CCN(c3nc4ccccc4c4ccccc34)CC2)cc1,0.1,0.7,0.74,92*,x,28
CCOC(=O)N1CCN(C(=O)CN(Cc2ccccc2)S(=O)(=O)c2ccc(OC)c(Cl)c2)CC1,0.5,0.1,0.66,55*,x,89*
COc1nc(-c2ccncc2)nc2ccccc12,0.3,0.3,0.2,72*,x,74*
O=C(COc1ccc(/C=N/NS(=O)(=O)c2ccccc2)cc1)Nc1ccccc1,0.3,0.7,x,68*,x,29
C=CCSC1=N/C(=C\c2ccc(C)o2)C(=O)S1,0.5,0.2,-0.0096,50,-0.38,82*
COc1ccc(CCNC(=O)CS(=O)Cc2nc(-c3cccs3)oc2C)cc1OC (stereo not drawn),0.9,1,0.08,8,0.67,-1
COc1ccc(CCNc2oc(Cc3ccccc3)nc2C#N)cc1OC,0.5,0.3,0.75,50*,0.79,75*
CCOc1ccccc1OCCn1ncc2ccc(OC)c(OC)c2c1=O,1.2,0.4,0.34,-24,x,58*
COC(=O)c1cc(Cl)c(NC(=O)c2ccc(C(C)(C)C)cc2)cc1OC,1.6,0.8,-0.014,-58,x,20
O=C(CSc1ncc(C(F)(F)F)cc1Cl)N1CCN(S(=O)(=O)c2ccc(Cl)cc2)CC1,1.6,0.2,x,-57,x,79*
O=C(CSc1nnc(-c2cccs2)n1CC1CCCO1)c1cc2ccccc2o1 (stereo not drawn),0.7,0.8,x,32,x,19
CC(=O)Nc1cccc(C(=O)NC(C)c2ccc(S(N)(=O)=O)cc2)c1 (stereo not drawn),0.9,1.1,0.17,7,x,-6
Cc1cc(=O)cc(C)n1-c1ccc2c(c1)nc(C)n2-c1ccccc1,1.1,1.1,0.38,-12,-0.031,-6
